We go through eight molecules from PubChem BioAssay (NCI).

Compounds without any hit were thinned out: in the full panel of roughly 83,000, 20% have a hit.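 The endpoint reported here, percent growth, reads 100 for growth as untreated, 0 for no net growth and -100 for all cells dead.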 A number with no mark means an inactive call. Active and inactive are the calls of the source. The calls were made as follows: active = growth percent below 10; inactive = the rest.

Assay in all cases: NCI-60 one-dose screen, 48 h (100 = growth as untreated, 0 = no growth, -100 = all killed)
In one assay the test system is DU-145 prostate. To be noted: 10 µM unless noted.
In the next assay the test system is K-562 leukemia. To be noted: 10 µM unless noted.
The test system of the next assay is MALME-3M melanoma. To be noted: 10 µM unless noted.
The test system of the next assay is RXF 393 renal. Particulars: 10 µM unless noted.
The test system of another assay is SF-268 CNS. Particulars: 10 µM unless noted.
A further assay deals with SF-295 CNS. Particulars: 10 µM unless noted.
For the next assay, the system named is SF-539 CNS. To be noted: 10 µM unless noted.
Another assay deals with UACC-257 melanoma. To be noted: 10 µM unless noted.
The subject of the next assay is HCT-15 colon. To be noted: 10 µM unless noted.
Another assay has as its system HT29 colon. Particulars: 10 µM unless noted.
The next assay concerns SNB-75 CNS. Particulars: 10 µM unless noted.
The next assay concerns SNB-19 CNS. Particulars: 10 µM unless noted.
For a further assay, the system named is U251 CNS. Particulars: 10 µM unless noted.
For the next assay, the system named is PC-3 prostate. To be noted: 10 µM unless noted.
The next assay deals with SK-MEL-5 melanoma. Particulars: 10 µM unless noted.
A further assay has as its system UACC-62 melanoma. To be noted: 10 µM unless noted.
In the next assay the test system is LOX IMVI melanoma. To be noted: 10 µM.
For the next assay, the system named is SK-MEL-28 melanoma. To be noted: 10 µM unless noted.
Another assay has as its system M14 melanoma. To be noted: 10 µM unless noted.
The subject of a further assay is MDA-MB-231 breast. To be noted: 10 µM unless noted.

On to `CC(=O)Nc1ccc(C(=O)CCl)cc1`, for which the growth in the assay with DU-145 prostate is 66%; in the assay on K-562 leukemia it was 1.75% (active); with MALME-3M melanoma it was -53.9% (active); in the assay on RXF 393 renal, 83.2%; in the assay on SF-268 CNS, 81.2%; in the assay with SF-295 CNS it was 102%. For the same molecule, the growth in the assay on SF-539 CNS was 56.1%; in the assay on UACC-257 melanoma it was 86%; in the assay with HCT-15 colon it was 6.54% (active); in the assay with HT29 colon it was 8.26% (active); with SNB-75 CNS, 84.3%; with SNB-19 CNS, 82.5%. The growth with U251 CNS was 86.3%; with PC-3 prostate, 92.9%; in the assay on SK-MEL-5 melanoma, 107%; in the assay with UACC-62 melanoma, 81.3%; with LOX IMVI melanoma, -53.6% (active); in the assay on SK-MEL-28 melanoma, 69.6%.
On to `COc1cc(NC(=O)C2=C(C)NC(C)=C(C(=O)Nc3cc(OC)c(Cl)cc3OC)C2c2cccc([N+](=O)[O-])c2)c(OC)cc1Cl`, for which the growth was 58.4% in the assay on DU-145 prostate; 33.4% in the assay on K-562 leukemia; 37.5% in the assay with MALME-3M melanoma; 36.7% in the assay with RXF 393 renal; 39.3% in the assay with SF-268 CNS; 26.3% with SF-295 CNS. The growth in the assay on SF-539 CNS was 31.8%; in the assay on UACC-257 melanoma it was 46.9%; with M14 melanoma it was 20.1%; with HCT-15 colon it was 14.3%; with HT29 colon, 40.6%; with SNB-75 CNS, 45.3%. In addition, the growth was 31.6% in the assay on U251 CNS; 16.8% in the assay with PC-3 prostate; -5.53% (active) in the assay with SK-MEL-5 melanoma; 27.6% in the assay with UACC-62 melanoma; 22.8% with LOX IMVI melanoma; 24.4% with SK-MEL-28 melanoma.
Consider `CCCCC(CCc1ccc([N+](=O)[O-])cc1)(C(C)=O)C(=O)OCC` (centres undefined), for which the growth in the assay with DU-145 prostate was 102%; in the assay with K-562 leukemia it was 99.7%; with MDA-MB-231 breast, 98.2%; with RXF 393 renal it was 85.8%; in the assay with SF-268 CNS, 95.9%; in the assay on SF-295 CNS, 99.2%. In addition, the growth with SF-539 CNS is 94.7%; in the assay with UACC-257 melanoma, 99.1%; in the assay on M14 melanoma, 96.7%; with HCT-15 colon, 94.7%; with HT29 colon, 94.2%; in the assay with SNB-75 CNS, 85.1%. In addition, the growth was 108% in the assay on SNB-19 CNS; 95.3% in the assay on U251 CNS; 81.2% in the assay with PC-3 prostate; 93.2% in the assay with SK-MEL-5 melanoma; 97.5% with UACC-62 melanoma; 95.8% in the assay on LOX IMVI melanoma. In addition, the growth with SK-MEL-28 melanoma was 100%.
`O=C(CCl)N1c2ccccc2Sc2c1ccc1ccccc21`: the growth is 93.9% in the assay on DU-145 prostate; 55.7% in the assay with K-562 leukemia; 76.4% in the assay on MDA-MB-231 breast; 70.4% in the assay with RXF 393 renal; 70.4% in the assay with SF-268 CNS; 94.5% in the assay with SF-295 CNS. The growth with SF-539 CNS is 84.7%; in the assay on UACC-257 melanoma it was 89.4%; with M14 melanoma it was 61.1%; in the assay with HCT-15 colon, 39%; with HT29 colon, 69.4%; with SNB-75 CNS, 60.2%. In addition, the growth in the assay with SNB-19 CNS was 88.9%; in the assay on PC-3 prostate, 70.6%; in the assay on SK-MEL-5 melanoma it was 84.5%; with UACC-62 melanoma it was 78%; in the assay on SK-MEL-28 melanoma it was 111%.
As to `CCOC(=O)C1=NN(c2ccccc2)C(=O)/C1=C\N1C(=O)/C(=C/c2cccc(O)c2)SC1=S`, the growth with DU-145 prostate is 96.8%; in the assay with K-562 leukemia it was 100%; in the assay with MDA-MB-231 breast it was 87.6%; in the assay on RXF 393 renal, 101%; in the assay with SF-268 CNS, 91.7%; with SF-295 CNS, 104%. Moreover, the growth in the assay on SF-539 CNS was 107%; in the assay on UACC-257 melanoma, 98.3%; with M14 melanoma, 89.6%; in the assay on HCT-15 colon, 109%; in the assay on HT29 colon it was 111%; in the assay with SNB-75 CNS, 97.2%. The growth with SNB-19 CNS is 94.4%; with U251 CNS, 89%; in the assay with PC-3 prostate it was 88%; with SK-MEL-5 melanoma it was 95%; in the assay on UACC-62 melanoma, 91.9%; with LOX IMVI melanoma, 88%. Further, the growth in the assay with SK-MEL-28 melanoma was 111%.
On to `CCCCCC[C@@H](O)C/C=C\CCCCCCCC(=O)OCCOC`, for which the growth in the assay with DU-145 prostate was 116%; with K-562 leukemia, 137%; in the assay on MDA-MB-231 breast it was 90%; in the assay on RXF 393 renal it was 110%; in the assay on SF-268 CNS it was 106%; in the assay with SF-295 CNS, 131%. Further, the growth with SF-539 CNS is 106%; with UACC-257 melanoma, 100%; in the assay on HCT-15 colon, 103%; in the assay with HT29 colon, 101%; with SNB-75 CNS, 90%; in the assay with SNB-19 CNS, 97.8%. Besides, the growth in the assay with U251 CNS was 105%; in the assay on PC-3 prostate, 90.4%; in the assay on SK-MEL-5 melanoma, 96.2%; in the assay on UACC-62 melanoma, 90.6%; in the assay on LOX IMVI melanoma it was 86%; in the assay with SK-MEL-28 melanoma it was 105%.
In the case of `CN(C)CC(C)(CN(C)C)C(=O)/C=C/c1c(Cl)cccc1Cl`, the growth in the assay with DU-145 prostate was 36.4%; in the assay on K-562 leukemia, -8.43% (active); with MALME-3M melanoma, -67.2% (active); with RXF 393 renal, -80.8% (active); with SF-295 CNS it was 78.2%; in the assay with SF-539 CNS, -2.86% (active). Further, the growth in the assay with UACC-257 melanoma was 52.5%; in the assay on M14 melanoma, 12.7%; in the assay with HCT-15 colon, -65.6% (active); in the assay with HT29 colon, 12.2%; in the assay with SNB-75 CNS, 64.5%; with U251 CNS it was 40.4%. Besides, the growth is 46.2% in the assay with PC-3 prostate, 20.1% in the assay with UACC-62 melanoma, -100% (active) in the assay with LOX IMVI melanoma and 4.32% (active) in the assay with SK-MEL-28 melanoma.
In the case of `CN(C)c1ccc2cc3c(cc2c1)Oc1ccccc1N3.[Cl][Zn][Cl]`, the growth is 90.9% in the assay on DU-145 prostate; 12.1% in the assay on K-562 leukemia; 0.0703% (active) in the assay with MDA-MB-231 breast; 95.6% in the assay with RXF 393 renal; 83.8% with SF-268 CNS; 97.2% in the assay with SF-295 CNS. Also, the growth is 99.9% in the assay with SF-539 CNS; 81.5% in the assay on UACC-257 melanoma; 102% in the assay on M14 melanoma; 48.5% in the assay with HCT-15 colon; 97.3% in the assay on HT29 colon; 103% with SNB-75 CNS. Further, the growth with SNB-19 CNS was 114%; with U251 CNS, 78.7%; with PC-3 prostate, 81.1%; in the assay on SK-MEL-5 melanoma, 70.6%; in the assay with UACC-62 melanoma it was 65%; in the assay on LOX IMVI melanoma, 32%. In the assay on SK-MEL-28 melanoma, the growth was 111%.
